Assay outcomes: PubChem BioAssay, University of Kansas High Throughput Screening Laboratory
Most compounds without a hit are left out; they make up all but 3.6% or so of the library.
Pf apPOL block: Pf-apPOL DNA polymerase inhibition. Recombinant Pf-apPOL, molecular beacon fluorescence, 1.5 h. inhibition, % at 10 µM. 0.25% of 210,000 active. AID 1794808
mHTT-CaM PPI inh: disrupts binding of mutant huntingtin to calmodulin. P42858. AlphaScreen His-mHTT/GST-CaM binding, luminescence. inhibition, % at 15 µM. 3.6% of 190,000 active. AID 1671202;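 note: 0% = both proteins with DMSO and 100% = one protein alone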
* hit, by the source's call; / = not tested or not shown; + = active, no number. Cut-off read from the data, not from the text of the source: active = inhibition above about 50%; inactive = the rest.

SMILES	Pf apPOL block	mHTT-CaM PPI inh
N#C/C(=C\c1ccc(Cl)cc1Cl)c1ccc([N+](=O)[O-])cc1	7.7	17.7
CCOC(=O)CNC(=O)N1CCC2(CC1)Nc1ccccc1-n1cccc12	-5.5	56.0*
Cn1cc(/C=C2\SC(=Nc3ccccc3)NC2=O)c2ccccc21	1.4	55.0*
Cc1cc(NC(=O)c2ccccc2)ccc1NC(=O)c1ccccc1	-4.8	1.6
CC1=C(C(=O)Nc2ccc(Cl)cc2)C(c2cccc([N+](=O)[O-])c2)n2c(nc3ccccc32)N1 (configuration not stated)	3.6	72.0*
CCN1CCCc2cc(CCNC(=O)Nc3ccc(OC)c(OC)c3)ccc21	-1.9	86.1*
O=[N+]([O-])c1cc2c(cc1C=Nc1ccc(O)c(-c3nc4ccccc4[nH]3)c1)OCO2	4.3	65.0*
Cc1ccccc1C(=O)N1CCN(c2ccc(NC(=O)CC(C)C)cn2)CC1	-4.5	0.9
N#CC1=C(N)OC2=C(C(=O)CCC2)C1c1cc2c(cc1[N+](=O)[O-])OCO2 (configuration not stated)	-0.1	90.3*
Cc1ccc2[nH]c3nc(NN)nnc3c2c1	-6.3	46.6
O=S(=O)(Oc1cccc2[nH]ccc12)c1ccc(Cl)cc1Cl	-2.1	/
CCCCNC(=O)C1CCCN(c2ncc(-c3ccccc3)cn2)C1 (configuration not stated)	3.2	-8.2
CCN1CCn2cc(C(=O)N3CCN(c4cc(C)ccc4C)CC3)nc2C1	-1.7	15.8
CCn1cc(CN2CCC(C(=O)NCc3ccc(OC)cc3)CC2)c2cc(OC)ccc21	1.0	20.0
N=c1c(C(=O)NCCc2ccccc2)cc2c(=O)n3ccccc3nc2n1Cc1ccco1	-17.2	52.0*
Cc1cccc(C(=O)NCC2CCCO2)c1 (configuration not stated)	-3.0	-1.2
Cn1ccc2c(-c3cncc4ccccc34)cc3c(c21)C1CCC3C1 (configuration not stated)	-0.4	99.9*
COc1cccc(CNC(=O)CCC2CCN(c3cc(NC4CC4)ncn3)CC2)c1	-4.2	3.7
CC(=O)Nc1ccc(NC(=O)c2ccc(C)c(C)c2)cc1	-1.9	-4.0
CCCCN(C)CCCNC(=O)CN1C(=O)/C(=C/c2cccc(Cl)c2)Sc2ccccc21	1.2	98.0*
Cc1ccccc1C(=O)N1C(C(=O)NCc2ccncc2)COC12CCC(C)CC2 (configuration not stated)	-5.8	5.7
COc1ccc(-c2csc(NCc3ccccc3)n2)cc1	/	23.0
S=c1[nH]nc(-c2ccccn2)n1/N=C/c1cccnc1	/	+
COc1ccccc1CC(=O)N1CCN(C2=CC3=NCC(C)N3C=N2)CC1 (configuration not stated)	-4.3	14.8
COc1ccc(SC[C@H](Cc2ccccc2)N2CCN(CC(C)C)CCC2=O)cc1	-5.4	-30.1
SMILES	Pf apPOL block	mHTT-CaM PPI inh
CCN(CC)c1ccc(CN2CCN(c3ncccn3)CC2)cc1	-9.8	7.7
O=C(/C=C1\Sc2ccccc2NC1=O)NCCCN1CCN(c2ccc(F)cc2)CC1	-16.6	74.0*
COc1ccc2cc(C(N)=O)c(=Nc3cccc(F)c3)oc2c1	1.6	5.0
CN(CC(=O)N1CCN(c2ccc(F)cc2)CC1)S(=O)(=O)c1ccc(Cl)cc1	-3.8	11.7
Cc1cccc(NC(c2cccc(F)c2)c2ccc3cccnc3c2O)n1 (configuration not stated)	-44.5	99.0*
Cc1cccc(C2NC(=O)c3c(sc(C)c3C)N2)c1O (configuration not stated)	0.5	33.0
CC1=NN(c2cc(Cl)cc(Cl)c2)C(=O)/C1=C/c1cccn1-c1ccc(S(N)(=O)=O)cc1	-4.5	52.0*
O=C1OC2(CCCC2)OC(=O)C1=Cc1c[nH]c2ccccc12	-16.1	7.0
O=Cc1ccc(-c2ccccc2[N+](=O)[O-])o1	-1.4	8.0
Cc1ccc(C(=O)NC2CCN(c3ccc(C)cc3)C2=O)cc1 (configuration not stated)	-2.3	-5.4
Nc1ccc(O)c(-c2nc3ccccc3s2)c1	3.4	49.9
O=C(CC1Sc2ccccc2NC1=O)NCCc1cccc(Cl)c1 (configuration not stated)	-1.6	2.4
CC1CN(C(NC(=O)Cc2ccccc2)C(Cl)(Cl)Cl)CC(C)O1 (configuration not stated)	-3.6	-6.0
O=C(c1ccccc1)N1CCC(n2nc(-c3ccsc3)ccc2=O)CC1	-2.7	99.3*
COc1ccccc1N1CCN(C(=O)COc2cc(C)c(Br)c(C)c2)CC1	-4.6	56.0*
COc1cccc(C2C3=C(NCCN=C3c3ccc(Cl)cc3)C(=O)N2c2ccccc2)c1 (configuration not stated)	5.0	7.0
CCCn1cc2c3c(cccc31)CN(C(=O)Cc1ccc(OC)cc1)CC2	-1.9	57.2*
Cc1ccccc1C(=O)Nc1ccc(F)cc1F	5.8	-3.5
O=C1CC[C@@H](OCc2ccccc2)CCN1CC[C@H](Sc1ccccc1)c1ccccc1	-0.7	59.4*
CCc1ccc(N2C(=O)NC(=O)C(Cc3ccc(OC)c(OC)c3)C2=O)cc1 (configuration not stated)	-5.5	0.5
Cc1ccc(N=C2C(=O)N(CN3CCOCC3)c3ccccc32)cc1	-5.1	6.0
